Compound activity from PubChem.
This is a sample that favours compounds with a hit; in the whole collection about 2.4% have one here.
AmpC nodet inh: Promiscuous and Specific Inhibitors of AmpC Beta-Lactamase (assay without detergent) | P00811 | AmpC nitrocefin hydrolysis, absorbance 480 nm, no detergent | Potency, µM (top dose mostly 28.7 µM), inactives show at the top dose activity change, negative = inhibition | actives 1.8% (n = 71,000); further: % of control where 0% means no effect
Target sequence (P00811 whole entry, looked up): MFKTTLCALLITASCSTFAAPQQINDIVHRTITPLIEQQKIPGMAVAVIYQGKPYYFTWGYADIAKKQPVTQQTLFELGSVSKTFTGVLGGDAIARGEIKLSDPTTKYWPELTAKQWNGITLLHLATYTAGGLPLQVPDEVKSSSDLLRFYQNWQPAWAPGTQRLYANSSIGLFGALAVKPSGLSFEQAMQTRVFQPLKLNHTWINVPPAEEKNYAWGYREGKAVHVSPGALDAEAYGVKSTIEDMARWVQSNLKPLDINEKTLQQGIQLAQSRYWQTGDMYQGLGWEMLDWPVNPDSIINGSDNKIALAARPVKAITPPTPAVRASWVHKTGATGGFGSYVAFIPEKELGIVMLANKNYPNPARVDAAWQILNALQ
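Enzyme, pH 7.0 phosphate. Compound titrations were pre-incubated with AmpC for 15 min at room temperature before nitrocefin (stock 800 uM) addition; product formation was recorded at 480 nm every 20 s for 4 min.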
Prx2 Sm inh: Schistosoma Mansoni Peroxiredoxins (Prx2) | S. mansoni Prx2 activity coupled to TGR/GSH (TGR is thioredoxin glutathione reductase), NADPH fluorescence loss, qHTS | Schistosoma mansoni peroxiredoxin 2 (Prx2) | AID 448, 2006 | actives 0.07% (n = 65,000) | Potency, µM
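Coupled assay in which S. mansoni TGR passes NADPH reducing equivalents via glutathione to Prx2, which reduces H2O2. Compounds were preincubated 15 min at room temperature with 25 nM TGR/50 nM Prx2 mix. Kinetic NADPH fluorescence loss (ex 365/em 450 nm) was monitored.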
LT uptake inh: qHTS Assay for Anthrax Lethal Toxin Internalization; Cells, anthrax lethal toxin internalization, FRET ratio (460/530); Potency, µM (titrated, usually from 40 µM), inactives show top-dose activity change, negative = inhibition, hits mostly inhibitors; actives 0.67% (n = 70,000); AID 912, 2007; further: on the % scale 0 is the no-effect control and ±100 the full control effect; nearly all actives have a fitted effect of over 50% in size
AmpC inh det: Promiscuous and Specific Inhibitors of AmpC Beta-Lactamase (assay with detergent). actives 0.09% (n = 71,000). purified AmpC, nitrocefin hydrolysis with detergent. Potency, µM (series often up to 28.7 µM), for inactives: top-dose activity change, negative = inhibition; active means well fitted curve in the direction sought with a large enough effect; inconclusive means small, poorly fitted or top-dose-only effect; further: on the % scale 0 is the no-effect control and ±100 the full control effect
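E. coli AmpC (5.3 nM) in 20 mM phosphate pH 7.0 with 0.01% Triton X-100, preincubated 15 min RT with compound; nitrocefin (2 uL of 800 uM stock) hydrolysis followed by 480 nm absorbance every 20 s over 4 min.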
Numbers without * were called inactive; ? = inconclusive; . = not tested or not shown; ! = not confirmed by another sample; [ ] = another dose, or the depositor's remark. Unless noted, the call rests on the fitted dose curve. Potency means the concentration at half of the fitted maximal effect.

SMILES	AmpC nodet inh	Prx2 Sm inh	LT uptake inh	AmpC inh det
CCc1ccccc1S(=O)(=O)Cc1ccc(C(=O)NCc2ccc3c(c2)OCO3)o1	3.98µM*[single pt active]	>57	?	5.9%
CN(C)c1ccc(C(=O)OCC(=O)c2cccs2)cc1	-1.5%	>57	-13.6%	10.5%
CCOC(=O)CC(SP(=S)(OC)OC)C(=O)OCC (stereo not drawn)	?	.	?	6.31µM*
CCCN1C(=O)c2cc(C(=O)Nc3ccccc3CC)ccc2C1O (stereo not drawn)	3.98µM*[single pt active]	>57	-11.3%	13.4%
COc1ccccc1NC(=O)NCCCN1CCN(c2cccc(Cl)c2)CC1	3.98µM*[single pt active]	>57	?	12.2%
COc1ncc2nc(-c3cccs3)c(=O)n(Cc3ccc(F)cc3)c2n1	2.2%	>57	?	-3.0%
C[C@@H]1[C@H]2C=C[C@@H]1[C@@H](c1c3ccc(=O)c(O)c-3oc3c(O)c(O)ccc13)[C@@H]2C(=O)O	2.51µM*	>57	?	2µM*
O=C(CN1CCCCC1)Nc1ccc(S(=O)(=O)N2CCCCCC2)cc1	0.8%	>57	-4.0%	-6.9%
CCCc1cc(C(=O)Nc2cccnc2)no1	3.98µM*[single pt active]	>57	-12.9%	11.4%
CS/C(=N\S(=O)(=O)c1cccs1)NC(=O)CSc1nc2ccccc2s1	12.6µM*	>57	?	-4.2%
O=C1CCn2nc(-c3ccc(Cl)cc3)cc2N1	3.98µM*[single pt active]	>57	-13.1%	10.8%
Cc1oc(C)c2c(=O)ccc3c(c12)OC(N)=C(C#N)C3c1ccccc1 (stereo not drawn)	-16.8%	>57	-23.9%	-3.9%
Fc1ccc(C2CC(c3ccco3)n3ncnc3N2)cc1 (stereo not drawn)	3.98µM*[single pt active]	>57	-11.0%	11.4%
Cc1cc(C)nc(NS(=O)(=O)c2ccc(NC(=O)Cn3c(=O)oc4ccccc43)cc2)n1	3.98µM*[single pt active]	>57	-4.5%	13.5%
COc1ccc2cc(C(=O)OC(C)C)sc(=O)c2c1OC	34.2%	>57	-14.1%	5.5%
CC(=O)N[C@@H](c1ccccc1)[C@]1(C)C[C@H]1[C@@H](C)C(=O)Nc1ccc2ccccc2c1	110.8%	>57	-24.6%	0.0%
Cc1ccnc(NC(=O)CCC(=O)N(CC(=O)NCCc2ccccc2)Cc2ccco2)c1	56.3%	>57	?	-8.4%
CCC(C)NC(=O)C1c2ccccc2C(=O)N1Cc1ccccc1OC (stereo not drawn)	4.0%	>57	9.3%	-3.1%
O=C1[C@@H]2C=CC=CC2=NC(=S)N1CCN1CCC(=C(c2ccc(F)cc2)c2ccc(F)cc2)CC1	6.31µM*	>57	15.5%	-4.3%
Cc1nc2c(c(=O)n1Cc1ccccc1Cl)c1nc3ccccc3nc1n2Cc1ccco1	5.8%	>57	7.94µM*	0.5%
CCOC(=O)c1sc(NC(=O)c2noc3c2CCCC3)c(C(=O)OCC)c1C	3.98µM*[single pt active]	>57	-13.0%	12.7%
CCOC(=O)CS(=O)(=O)c1nc(-c2ccccc2)cc(C(F)(F)F)n1	-3.0%	>57	3.16µM*	-8.1%
CCN(CC)S(=O)(=O)c1ccc2oc(C(=O)NCc3ccc(F)cc3)c(C)c2c1	11.4%	>57	-13.8%	0.1%
CC(=O)Nc1nc(-c2cccs2)cs1	-3.8%	>57	3.7%	-5.2%
COc1ccc(S(=O)(=O)Cc2ccc(C(=O)NC(C)C)o2)cc1	8.9%	>57	0.3%	5.2%
SMILES	AmpC nodet inh	Prx2 Sm inh	LT uptake inh	AmpC inh det
O=c1[nH]c(=O)n(-c2ccc(F)cc2)c(O)c1C=Nc1ccccc1N1CCCC1	-17.0%	>57	-1.8%	10.0%
COC(=O)c1cc2sccc2n1CC(=O)N1CCCc2ccccc21	14.6%	>57	10µM*	-5.7%
CCn1c(=O)c2cc(C(=O)N3CCOCC3)sc2c2ccccc21	3.98µM*[single pt active]	>57	-16.5%	13.7%
COc1ccc(-c2nn(-c3ccccc3)cc2C(=O)O)cc1	0.8%	>57	8.4%	11.2%
COc1cccc(-c2cncnc2NCc2ccccc2)c1	12.6µM*	>57	?	10µM*
CC(C)C(C(=O)NCc1ccco1)N(C(=O)CNS(=O)(=O)c1ccccc1)C1CCCC1 (stereo not drawn)	16.1%	>57	-8.4%	5.0%
CCOC(=O)N1CCN(C(=O)C2CC(=O)N(Cc3ccc(OC)cc3)C2)CC1 (stereo not drawn)	16.6%	>57	-11.0%	-3.4%
